The text below walks through data of PubChem BioAssay.

The subject of test [1] is Human papillomavirus type 1a protein E7 (residues 44-93). Put plainly: HPV1a E7 fragment binders on microarrays, primary screen, biochemical, small-molecule microarray, residues 44-93, 635 nm fluorescence (AID 1108).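 Further: E7 fragment applied at 1 µg/mL in TBST for 1 h at 4 C; score combines spot fluorescence with its signal to noise ratio.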 The conditions noted are these: small-molecule microarray binding, fluorescence 635 nm; higher = more signal.
The nature of test [2]: modulators of HCV replicon luciferase signal, primary screen, HCV replication inhibitor project, Huh7 cells, luciferase reporter (AID 1109).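 Further: huh7 hepatoma cells harbouring a luciferase neomycin HCV replicon reporter; luciferase luminescence as measure of HCV replicon replication; test concentration not given here.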 The note with it: 48 h, higher = more signal. For orientation: In antiviral work, replicon cells carry a viral genome segment that copies itself.
Test [3] deals with Left-right determination factor 2 (Homo sapiens) (UniProt O00292). Put plainly: LEFTY2 binders on small-molecule microarrays, primary screen, biochemical, small-molecule microarray, 635 nm fluorescence scan (AID 1110). The conditions noted are these: LEFTY2 binding, higher = more signal.
Left-right determination factor 2 (Homo sapiens), sequence (O00292 whole entry, looked up): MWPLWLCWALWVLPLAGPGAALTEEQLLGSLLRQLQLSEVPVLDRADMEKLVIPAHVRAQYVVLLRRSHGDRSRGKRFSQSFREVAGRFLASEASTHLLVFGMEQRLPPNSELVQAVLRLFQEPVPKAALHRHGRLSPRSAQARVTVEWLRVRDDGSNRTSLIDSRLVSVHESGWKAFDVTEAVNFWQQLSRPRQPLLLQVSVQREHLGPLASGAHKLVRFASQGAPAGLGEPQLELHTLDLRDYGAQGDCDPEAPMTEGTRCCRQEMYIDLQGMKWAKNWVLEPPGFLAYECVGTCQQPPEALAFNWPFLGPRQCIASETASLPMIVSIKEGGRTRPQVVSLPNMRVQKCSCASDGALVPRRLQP
Test [4] has as its target Calmodulin-1 (Homo sapiens) (UniProt P0DP23). Kind of test: CALM1 binders on microarrays, EGTA buffer, profiling panel, biochemical, small-molecule microarray, Cy5-labelled CALM1 (AID 1111).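 Further: labelled calmodulin applied in Tris saline Tween buffer holding calcium plus EGTA and DTT.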 The conditions noted are these: Cy5-CALM1 binding fluorescence, higher = more signal.
For test [5] the target is unchanged. Kind of test: calcium-bound CALM1 binders on microarrays, profiling panel, artefact control for SMM control-protein annotation, biochemical, small-molecule microarray, Cy5-labelled CALM1, plus calcium (AID 1112).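 Further: score merges spot fluorescence with signal to noise from triplicate slides.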 The conditions noted are these: Cy5-CALM1 binding fluorescence, higher = more signal.
A short description of test [6]: small-molecule microarray binders of probe aWnt5a, primary screen, biochemical, biotinylated probe, 635/667 nm fluorescence (AID 1113).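 Further: score merges 667 nm fluorescence intensity with signal-to-noise per printed feature.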 The conditions noted are these: higher = more signal.
Test [7] is described as follows: small-molecule microarray binders of probe aShh, primary screen, biochemical, biotinylated probe, 635/667 nm fluorescence (AID 1114).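 Further: probe is biotin-labelled aShh protein from a stem cell growth factor screen; measures binding of labelled protein to compounds printed on the slide; score merges feature fluorescence at 667 nm with signal-to-noise.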 The conditions noted are these: higher = more signal.
A short description of test [8]: small-molecule microarray binders of probe aNog, primary screen, biochemical, biotinylated probe, 635/667 nm fluorescence (AID 1115).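 Further: probe is biotinylated aNog protein used at 0.15 µg/mL for 1 h at 4 C; z-score combines 667 nm fluorescence of each spot with its signal to noise.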 The note with it: higher = more signal.
The target of test [9] is Torsin-1A-interacting protein 1 (Homo sapiens) (UniProt Q5JTV8). Kind of test: LAP1 binders from COS7 cell lysate, primary screen, small-molecule microarray, 635/667 nm fluorescence (AID 1116). The conditions noted are these: COS7-hLAP1 lysate binding, 635 nm fluorescence, higher = more signal.
Torsin-1A-interacting protein 1 (Homo sapiens), sequence (Q5JTV8 whole entry, looked up): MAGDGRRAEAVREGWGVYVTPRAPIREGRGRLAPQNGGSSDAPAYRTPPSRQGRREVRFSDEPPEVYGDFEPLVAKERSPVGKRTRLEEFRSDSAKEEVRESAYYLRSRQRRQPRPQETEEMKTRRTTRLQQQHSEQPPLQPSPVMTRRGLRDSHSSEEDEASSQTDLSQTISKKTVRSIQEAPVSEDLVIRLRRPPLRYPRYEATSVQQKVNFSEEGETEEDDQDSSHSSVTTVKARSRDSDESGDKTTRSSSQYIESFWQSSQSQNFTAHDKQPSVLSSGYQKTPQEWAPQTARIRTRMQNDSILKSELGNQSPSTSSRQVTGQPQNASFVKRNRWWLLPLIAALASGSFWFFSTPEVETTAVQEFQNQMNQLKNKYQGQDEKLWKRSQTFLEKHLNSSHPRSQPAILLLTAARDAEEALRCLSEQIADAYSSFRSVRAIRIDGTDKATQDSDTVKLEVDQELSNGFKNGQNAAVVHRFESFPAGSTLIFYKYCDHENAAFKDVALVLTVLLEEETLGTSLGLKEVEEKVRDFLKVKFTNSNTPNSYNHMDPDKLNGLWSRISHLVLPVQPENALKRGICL
Test [10] addresses Alpha-bungarotoxin (Bungarus multicinctus) (UniProt P60615). Put plainly: alpha-bungarotoxin binders on microarray, profiling panel, artefact control for SMM control protein annotation, biochemical, small-molecule microarray, Alexa647 label, 635/667 nm fluorescence (AID 1117). The conditions noted are these: alpha-BTX-A647 binding fluorescence, higher = more signal.

Alpha-bungarotoxin (Bungarus multicinctus), sequence (P60615 whole entry, looked up): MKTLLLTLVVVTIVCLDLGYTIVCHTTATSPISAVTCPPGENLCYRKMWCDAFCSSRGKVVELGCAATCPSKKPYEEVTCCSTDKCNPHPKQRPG

For `NCCCCCNC(=O)[C@@H]1C[C@@H]2C(=O)N[C@@H](CCCCN)C(=O)N2[C@@H]1c1cccc(OCCO)c1`, the composite z-score in test [1] was 0.309; in test [3], 0.599; in [4], -0.804; in [5] it was -0.262; in test [6], 0.0921; in test [7], 0.241. For the same compound, the composite z-score in test [8] was 0.628; in [9], 1.97; in test [10] it was -0.066. This compound also came in with a z-score in test [2] of 0.731.

`C[C@@H]1ON(c2ccc(C(=O)OC(C)(C)C)cc2)[C@H](c2ccc(Br)cc2)[C@H]1C(=O)N1C(=O)OC[C@H]1Cc1ccccc1`: the composite z-score is 1.38 in [1]; 0.498 in test [3]; 0.79 in [4]; -0.115 in [5]; -0.0643 in test [6]; -0.138 in test [7]. Moreover, the figures for the composite z-score in test [8], in test [9] and in test [10] were 0.25, 0.323 and 0.544, respectively. Further, the z-score in test [2] is 1.05.

On to `C=C(/C=C/CNS(=O)(=O)c1ccc(C)cc1)[C@H](O)[C@H]1CCCN1S(=O)(=O)c1ccccc1[N+](=O)[O-]`, for which the composite z-score in [1] is -0.197; in [3], 0.77; in test [4], -0.115; in [5], -0.795; in test [6], -0.119; in test [7], -0.138. Further, the composite z-score in [8] was -0.272; in test [9], 0.581; in test [10], 0.616. Further, the z-score in [2] is -2.48.

On to `C=CCOC(=O)[C@@H]1[C@H]2C(=O)O[C@H](c3ccccc3)[C@H](c3ccccc3)N2[C@H](c2ccc(OCCOC(=O)[C@H]3C[C@H]4C(=O)N[C@@H](CC(C)C)C(=O)N4[C@H]3c3ccc(O)cc3)cc2)[C@@]12C(=O)Nc1ccc(I)cc12`, for which the composite z-score in test [1] is 0.719; in [3], 0.808; in [4] it was 0.0847; in test [5], -0.481; in [6] it was -0.0478; in [7] it was 0.235. Also, the composite z-score in test [8] is 0.135; in [9], 0.859; in [10], 2. Further, the z-score in test [2] is -0.866.

For the compound `CN1C(=O)C2C=CC(C(O)c3c(F)cccc3Cl)N(Nc3ccccc3)C2C1=O` (stereo not given), the composite z-score in [1] is 1.19; in test [3], -0.445; in [4], 1.45; in test [5] it was 0.496; in [6] it was -0.0276; in test [7] it was 0.432. Further, the composite z-score in [8] turned out to be 0.707; in [9], 0.0127; in test [10] it was 0.904. For the same compound, the z-score in test [2] is -0.659.

Take `COc1cc2c(cc1OC)CN(C(=O)[C@H]1[C@@H]3C(=O)O[C@@H](c4ccccc4)[C@@H](c4ccccc4)N3[C@@H](c3ccc(OCCO)cc3)[C@]13C(=O)Nc1ccc(C#CCCO)cc13)CC2`: the composite z-score in [1] was 1.43; in test [3] it was 0.509; in test [4], 1.23; in test [5], 0.642; in [6], 0.0668; in [7], -0.0146. Also, the values for the composite z-score in test [8], in test [9] and in test [10] were 0.033, 1.02 and 1.72, respectively. Moreover, in test [2], the z-score was -0.563.

Consider `C=CCNC(=O)[C@@H]1[C@H]2C(=O)O[C@H](c3ccccc3)[C@H](c3ccccc3)N2[C@H](c2ccc(OCCO)cc2)[C@@]12C(=O)N(C(=O)OCCOC)c1ccc(C#CC3=CCCCC3)cc12`, for which the composite z-score was 1.34 in test [1]; 0.509 in [3]; 1.66 in test [4]; 0.283 in [5]; -0.0051 in [6]; 0.13 in [7]. The values for the composite z-score in [8], in test [9] and in test [10] were -0.375, 0.642 and 0.84, respectively. In addition, in test [2], the z-score is -1.68.

As for `Cc1ccc(C(C)CC(O)C2C=CC3C(=O)N(c4ccccc4)C(=O)C3N2Nc2ccc(C(C)C)cc2)o1` (stereo not given), the composite z-score in test [1] was 1.33; in test [3] it was -0.0337; in [4], 2.35; in test [5] it was 1.01; in [6] it was 0.14; in test [7], -0.043. In addition, the composite z-score is 0.0485 in test [8], 0.801 in test [9] and 1.64 in test [10]. Further, the z-score in [2] turned out to be 1.02.

Regarding `COC(=O)[C@@]1(Cc2ccccc2)[C@H]2c3cc(C(=O)N4CCCC4)[nH]c3C[C@H]2CN1C(=O)c1ccccc1`, the composite z-score was -1.89 in [1]; -0.632 in test [3]; 0.677 in test [4]; 0.705 in [5]; 0.0913 in [6]; -0.243 in test [7]. The figures for the composite z-score in [8], in test [9] and in test [10] were 1.1, 1.96 and -0.243, respectively. The same compound yielded a z-score in [2] of -0.151.

As to `CCCC=C(CCC)[C@@H](NP(=O)(c1ccccc1)c1ccccc1)c1ccc(C(F)(F)F)cc1`, the composite z-score in test [1] is 1.13; in test [3] it was 0.0293; in test [4], 0.0848; in [5], -0.33; in test [6], 0.474; in test [7], 0.135. Further, the composite z-score in test [8] is -0.301; in test [9] it was 0.145; in test [10] it was 0.109. In test [2], this compound gave a z-score of -0.475.

`CC(C)C(CO)N1C(=O)[C@]2(C)C3C(=O)OCCC/C=C\[C@H]3OC23C=CCN(c2ccc(Cl)cc2)C(=O)[C@@H]13` (stereo not given in full): the composite z-score is 0.964 in test [1]; -1.03 in [3]; -0.224 in test [4]; -0.193 in [5]; -0.131 in test [6]; -0.138 in test [7]. For the same compound, the composite z-score in test [8] is 0.563; in [9], -0.0952; in test [10], -0.28. The z-score in test [2] worked out at 0.344.

With `CCOC(=O)C[C@H]1[C@H](OC(=O)c2ccc(-c3ccccc3)cc2)[C@@H](NC(=O)c2ccc3ccccc3n2)c2cc(OCCCO)ccc2N1C(=O)c1ccccc1`, the composite z-score is 1.33 in test [1]; 0.479 in test [3]; 0.992 in [4]; 0.389 in test [5]; -0.0606 in test [6]; -0.0904 in test [7]. For the same compound, the composite z-score is -0.302 in test [8], 0.574 in test [9] and 0.452 in test [10]. This compound showed a z-score in test [2] of -1.1.

As to `COCCOC(=O)N1C(=O)[C@@]2(c3cc(C#CCC(C(=O)OC)C(=O)OC)ccc31)[C@H](c1ccc(OCCO)cc1)N1[C@H](c3ccccc3)[C@H](c3ccccc3)OC(=O)[C@H]1[C@@H]2C(=O)N1CCN(c2ncccn2)CC1`, the composite z-score in test [1] was 1.17; in test [3] it was 0.603; in test [4], 1.41; in test [5], 0.377; in [6] it was -0.0236; in test [7], 0.184. Moreover, the composite z-score in test [8] was 0.363; in [9], 1.33; in [10] it was 1.85. In test [2], this compound had a z-score of -1.46.

Consider `C=CCN1C(=O)[C@@]2(CCC(=O)OC(C)(C)C)N=C(c3ccc(OCCCO)cc3)O[C@H]2c2ccccc21`, for which the composite z-score in test [1] stood at 1.36; in [3] it was 0.224; in test [4], 1.47; in test [5] it was 0.516; in test [6] it was 0.065; in [7], 0.0048. Also, the values for the composite z-score in [8], in [9] and in [10] were -0.226, 0.144 and 0.916, respectively. The same compound registered a z-score in [2] of -2.97.

In the case of `CCOC(=O)C[C@H]1[C@H](OC(=O)c2ccccc2-c2ccccc2)[C@@H](NC(=O)CC(C)C)c2cc(OCCCO)ccc2N1C(=O)c1ccc2ccccc2n1`, the composite z-score in test [1] was 0.046; in test [3], 0.186; in test [4] it was 0.844; in test [5], -0.456; in test [6], -0.124; in test [7], -0.0769. In addition, the results for the composite z-score in test [8], in [9] and in test [10] were -0.134, 0.171 and 0.719, respectively. In test [2], this compound had a z-score of -0.578.

For the compound `C=C(C(=O)CC[C@H](OC(=O)c1cccnc1)c1cccc(OCCO)c1)C(C)C`, the composite z-score in test [1] is 0.074; in [3] it was -0.507; in [4] it was -1.21; in test [5] it was -1.58; in test [6], -0.124; in test [7], 0.0952. Further, the composite z-score was 0.151 in test [8], 0.307 in [9] and -0.0234 in test [10]. Moreover, the z-score in test [2] was -3.63.

As for `O=C1C[C@]2(c3ccc([N+](=O)[O-])cc3)C(=O)N(Cc3ccccc3)c3cc(CO)ccc3[C@H]2N1CC12CC3CC(CC(C3)C1)C2`, the composite z-score in test [1] is -0.864; in test [3], -1.11; in test [4] it was -0.393; in [5], -0.11; in [6], -0.281; in [7], -0.408. Moreover, the composite z-score in test [8] was -0.103; in [9], -0.0647; in test [10], -0.814. The same compound yielded a z-score in [2] of -0.411.
